Experiment [1] can be described thus: qHTS for Inhibitors of Plasmodium falciparum (CP250) proliferation (AID 504320). The gist of the method:
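Erythrocytes infected with P. falciparum line (0.3% parasitemia, 2.5% hematocrit final) incubated with compounds 72 h at 37 °C, 5% CO2; SYBR Green lysis buffer added, fluorescence read next day. Normalized to 0.29 uM artemisinin and DMSO.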
(Quantitative high-throughput screening tests each substance at several concentrations.)

In experiment [2] the target is Atrial natriuretic peptide receptor 1 (Homo sapiens) (UniProt P16066). Kind of experiment: Natriuretic polypeptide receptor (hNpr1) antagonism - Pilot CMLD screen (AID 1347052; calls by dose curve;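 further: HEK293 cells with hNpr1 stimulated by hNppA peptide at 0.1 nM; cGMP level read as GloSensor luciferase luminescence after agonist stimulation; series mostly up to about 9.2 µM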).
Experiment [3] concerns the target N-terminal Xaa-Pro-Lys N-methyltransferase 1 (Homo sapiens) (UniProt Q9BV86). The experiment can be described thus: qHTS Assay for Inhibitors of N-terminal methyltransferase 1 (NTMT1): LOPAC validation of the NTMT1 SAHH-coupled ThioGlo3 Assay (AID 1347143).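 Further: SAH from peptide methylation measured as thiol fluorescence via SAHH coupling and ThioGlo3; potency means the concentration at half of the fitted maximal effect; nearly all actives have a fitted effect of over 70% in size.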 In outline:
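Inhibition of NTMT1 methylation of peptide SPKRIA is followed by converting SAH with SAHH and labelling the released thiol with ThioGlo3. Plates are read at 340/450nm before and 30 min after reagent addition, both at room temperature.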

Experiment [4] addresses Furin (Homo sapiens) (UniProt P09958). Kind of experiment: Furin counterscreen qHTS for Zika virus inhibitors (AID 1347149).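 Further: purified recombinant full-length human furin enzyme at 5 nM; fluorescence gain from furin cutting a BOC-RVRR-AMC peptide substrate over 15 min; top concentration of the series differs between compounds; nearly all actives have a fitted effect of over 70% in size.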 In outline:
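Fluorogenic cleavage of BOC-RVRR-AMC (2 microM final, Km ~15 µM) was monitored (ex 340, em 450 nm) at 37C after 15 min RT preincubation of 5 nM furin with compounds in HEPES pH 7.0 buffer with CaCl2 and Triton X-100. Percent inhibition was fitted to a 4-parameter Hill curve.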
On the technique in general: Counterscreens check selectivity or assay interference.

Experiment [5] concerns Zika virus NS2B-NS3 protease (linked construct). The experiment can be described thus: Confirmatory screen NINDS AMC qHTS for Zika virus inhibitors (AID 1347152). Further: top concentration of the series differs between compounds; nearly all actives have a fitted effect of over 70% in size. The gist of the method:
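IC50s from 4-parameter Hill fits of percent inhibition, based on AMC fluorescence gain (340/450 nm) over 15 min with 10 microM Bz-Nle-KRR-AMC. Enzyme: 1 nM linked NS2B-NS3 in Tris-HCl pH 8.0; 15-min compound preincubation.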

In experiment [6] the test system is Zika virus NS2B-NS3 protease (unlinked complex). Kind of experiment: Confirmatory screen GU AMC qHTS for Zika virus inhibitors (AID 1347153). Further: nearly all actives have a fitted effect of over 70% in size. The gist of the method: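 Unlinked NS2B-NS3 complex (25 nM) in 10 mM Tris-HCl pH 8.0, 0.01% Tween 20 preincubated 15 min with compound, then 10 microM Bz-Nle-KRR-AMC (Km 18.3 µM). Fluorescence change over 15 min, normalized, Hill-fitted.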

In experiment [7] the target is Glucocorticoid receptor (Homo sapiens) (UniProt P04150). The experiment can be described thus: GR-GFP Redistribution (AID 450;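 active means compounds whose dose series gives a full or clear partial fitted curve of increased nuclear translocation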; further: potency means the concentration at half of the fitted maximal effect). Conditions: U2OS GR-GFP nuclear translocation, laser cytometry, 2 h.
Experiment [8] shares this target. The experiment can be described thus: GR-EFC Redistribution (AID 451; calls by dose curve; further: potency means the concentration at half of the fitted maximal effect). Particulars: CHO-K1 GR-EFC translocation, beta-gal luminescence, 2 h. The gist of the method: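 Translocation of GR-ED fusion to nuclear EA restores b-gal, read by luminescence after 1 h room-temperature detection. Engineered CHO-K1 biosensor cells, 1,000/well, exposed 2 h at 37 C to titrations up to 46 uM final.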

Experiment [9] concerns the target Mitogen-activated protein kinase 10 (Mus musculus) (UniProt Q61831). The experiment can be described thus: JNK3 AlphaScreen Assay (AID 530; active means well fitted curve in either direction with a large enough effect, not every such curve was filed as active;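 further: kinase came from lysate of stimulated human HepG2 cells; signal reports phosphorylation of biotinylated GST-cJun 1-79 at Ser73 with 10 µM ATP; series mostly up to about 57 µM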). The gist of the method:
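Compound titrations were preincubated 15 minutes at room temperature with substrate, antibody and pre-activated JNK3-containing HepG2 lysate. Reactions were started with 10 uM ATP and stopped with EDTA-containing bead buffer for AlphaScreen detection.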
(In general: In Alpha technology, singlet oxygen from a donor bead excites a nearby acceptor bead.)

In experiment [10] the target is Cytochrome P450 3A4 (Homo sapiens) (UniProt P08684). The experiment can be described thus: qHTS Assay for Activators of Cytochrome P450 3A4 (AID 885). Further: nearly all actives have a fitted effect of over 65% in size. The gist of the method:
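Human CYP3A4 (20 nM) with Luciferin-PPXE at 25 uM (its KM) in 200 mM KPO4; 10 min compound preincubation, then NADPH regeneration and 60 min reaction at RT. Luciferin read by luminescence; normalized to 57 uM ketoconazole full inhibition.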

Experiment [11] has as its target DNA dC->dU-editing enzyme APOBEC-3G (Homo sapiens) (UniProt Q9HC16). The experiment can be described thus: qHTS for inhibitors of Vif-A3G interactions: Validation (AID 588379). The gist of the method:
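HeLa cells stably expressing Vif and A3G-eYFP, 700 cells/well, incubated overnight at 37 deg C, then exposed to compound overnight at 37 deg C. Inhibition of Vif-mediated degradation read as increased yellow fluorescence (Ex 488/Em 500-530) by laser-scanning cytometry.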

Experiment [12] concerns Zika virus NS2B-NS3 protease (unlinked). The experiment can be described thus: Optimization of GU AMC qHTS for Zika virus inhibitors: Unlinked NS2B-NS3 protease assay (AID 1347151). Further: nearly all actives have a fitted effect of over 80% in size. Further: potency means the concentration at half of the fitted maximal effect. The gist of the method:
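Fluorescence gain (340/450 nm) over 15 min at room temperature, ~20% conversion, gave percent inhibition fitted to a 4-parameter Hill equation; enzyme was unlinked NS2B-NS3 (25 nM final), pH 8.0 Tris buffer.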

Experiment [13] in a line: Vero cells viability qHTS for Zika virus inhibitors (AID 1347167). The gist of the method: (§1)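 Compounds were tested in concentration series on cells grown in DMEM containing 4% FBS. After 24 to 48 hours, cellular ATP was measured by luminescence with CellTiter Glo.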
The nature of experiment [14]: HepG2 cells viability qHTS for Zika virus inhibitors (AID 1347168). The gist of the method:
as §1

Experiment [15] is described as follows: Primary qHTS for small molecule stabilizers of the endoplasmic reticulum resident proteome: Secreted ER Calcium Modulated Protein (SERCaMP) assay (AID 1508630). In outline:
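GLuc-SERCaMP-expressing SH-SY5Y cells, pretreated 16 h with compound, are challenged with thapsigargin to empty ER calcium stores; after 4 h, coelenterazine is added directly to the medium and luminescence is imaged.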

Experiment [16] addresses Cytochrome P450 2D6 (Homo sapiens) (UniProt P10635). Kind of experiment: Cytochrome P450 family 2 subfamily D member 6 (CYP2D6) small molecule antagonists: luciferase biochemical (cell-free) qHTS assay (AID 1645840; active means well fitted curve in the direction sought with a large enough effect in the repeat runs; an effect the other way counts as inactive or inconclusive; further: series mostly up to about 57 µM; nearly all actives have a fitted effect of over 55% in size). The gist of the method: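 P450-Glo luminescent screen: recombinant CYP2D6 enzyme–proluciferin substrate mix preincubated with compound 10 min at room temperature, then NADPH regeneration added for 1 h at room temperature. Detection reagent added for 20 min; luciferin light read as relative luminescence units.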

Experiment [17] in a line: ZIKV-mCherry secondary qHTS for Zika virus inhibitors (AID 1347158). Further: top concentration of the series differs between compounds. The gist of the method: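 Vero, 5,000 cells/well, o/n 37 °C; cpd pin-transferred in DMSO; ZIKV-mCherry MOI 1, 48-72 h 37 °C; 32% PFA stock fix, Hoechst; imaged 10x DAPI/mCherry; mCherry+ threshold 450 RFU; % infection.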
For experiment [18], the system named is Zika virus NS2B-NS3 protease (linked). The experiment can be described thus: 384 well plate NINDS AMC confirmatory qHTS for Zika virus inhibitors (AID 1347163).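 Further: linked protease at 5 30 or 60 nM final depending on run; fluorescence of AMC released from Ac-VKTGKR-AMC peptide cleaved by the protease; top concentration of the series differs between compounds; nearly all actives have a fitted effect of over 50% in size.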 The gist of the method:
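Linked NS2B-NS3 protease (final 5 nM, 30 nM or 60 nM) was preincubated with compounds (final up to 1 mM) for ~15 minutes. Ac-VKTGKR-AMC substrate (final 30 microM) then reacted for 25 minutes at room temperature in the dark. Fluorescence (ex 355/em 460 nm) was normalized to no-enzyme and no-inhibitor controls.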

Experiment [19] concerns Zika virus NS2B-NS3 protease (linked construct). The experiment can be described thus: 384 well plate NINDS Rhodamine confirmatory qHTS for Zika virus inhibitors (AID 1347164).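 Further: fluorescence from protease cleavage of Ac-LKRR-rhodamine 110 substrate; top concentration of the series differs between compounds; nearly all actives have a fitted effect of over 65% in size.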 In outline:
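Fluorescence at 485/538 nm was measured 25 minutes after adding 10 microM Ac-LKRR-Rd substrate, in the dark at room temperature. The protease (5, 30 or 60 nM final) had been preincubated ~15 minutes with compound; aprotinin as control.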

Experiment [20] in a line: Tertiary RLuc qRT-PCR qHTS assay for Zika virus inhibitors (AID 1347169). Further: top concentration of the series differs between compounds; nearly all actives have a fitted effect of over 55% in size. The gist of the method: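 Orthogonal cell-based readout: luminescence measured 1-1.5 hrs after adding live-cell Renilla substrate to Vero cells that had been infected with ZIKV-RLuc (MOI 1-2) post-compound, incubated 48-72 hrs at 37 degrees C.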

Values without a mark were called inactive. Results filed as inconclusive are left out. Calls of active or inactive are those of the source. Unless noted, the call rests on the fitted dose curve; in most records, active means well fitted curve in the direction sought with a large enough effect; inconclusive means small, poorly fitted or top-dose-only effect, or another doubt; inactive means no such curve, though single readings can be large; an effect the other way counts as inactive or inconclusive. Numbered stars: 1 amine (or outer) side, 2 acyl side, 3 side chain; on linkers, the order of the positions; unused ones are H or OH. Bridge positions count the residues as written; N and C are the ends. Square brackets hold non-standard residues; d marks the D form. Peptide text beside a SMILES is read from it. I, II: the chains in the order shown. Actinocin(9to1) = Cc1c2oc3c(C)ccc(C(=O)[*:1])c3nc-2c(C(=O)[*:2])c(N)c1=O; aThr = C[C@H](O)[C@H](N)C(=O)O; NMeV = CN[C@H](C(=O)O)C(C)C; Sar = CNCC(=O)O Bounds are passed on as bounds.

We go through 24 molecules from PubChem BioAssay (NCATS).

Sequence of Furin (Homo sapiens) (P09958 whole entry, looked up): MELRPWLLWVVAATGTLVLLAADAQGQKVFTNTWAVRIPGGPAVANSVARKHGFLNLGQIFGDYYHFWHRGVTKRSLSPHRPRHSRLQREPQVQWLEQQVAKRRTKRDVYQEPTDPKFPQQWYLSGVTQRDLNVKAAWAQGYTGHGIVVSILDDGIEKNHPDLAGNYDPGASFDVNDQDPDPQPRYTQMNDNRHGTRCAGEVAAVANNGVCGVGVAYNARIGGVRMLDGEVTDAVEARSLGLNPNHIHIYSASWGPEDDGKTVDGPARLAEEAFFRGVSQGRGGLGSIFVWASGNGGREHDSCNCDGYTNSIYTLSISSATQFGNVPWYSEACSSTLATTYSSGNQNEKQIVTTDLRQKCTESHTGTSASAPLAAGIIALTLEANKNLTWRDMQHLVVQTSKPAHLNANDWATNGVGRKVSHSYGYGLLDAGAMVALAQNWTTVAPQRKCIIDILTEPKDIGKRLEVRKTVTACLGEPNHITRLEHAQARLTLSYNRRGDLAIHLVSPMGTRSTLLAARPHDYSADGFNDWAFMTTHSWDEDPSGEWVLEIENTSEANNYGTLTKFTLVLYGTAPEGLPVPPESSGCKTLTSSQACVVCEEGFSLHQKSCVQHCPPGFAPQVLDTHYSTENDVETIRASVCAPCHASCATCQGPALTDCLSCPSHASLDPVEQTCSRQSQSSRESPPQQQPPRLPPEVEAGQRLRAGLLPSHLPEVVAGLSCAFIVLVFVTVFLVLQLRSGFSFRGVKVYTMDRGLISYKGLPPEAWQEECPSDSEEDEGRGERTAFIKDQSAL
Sequence of Atrial natriuretic peptide receptor 1 (Homo sapiens) (P16066 whole entry, looked up): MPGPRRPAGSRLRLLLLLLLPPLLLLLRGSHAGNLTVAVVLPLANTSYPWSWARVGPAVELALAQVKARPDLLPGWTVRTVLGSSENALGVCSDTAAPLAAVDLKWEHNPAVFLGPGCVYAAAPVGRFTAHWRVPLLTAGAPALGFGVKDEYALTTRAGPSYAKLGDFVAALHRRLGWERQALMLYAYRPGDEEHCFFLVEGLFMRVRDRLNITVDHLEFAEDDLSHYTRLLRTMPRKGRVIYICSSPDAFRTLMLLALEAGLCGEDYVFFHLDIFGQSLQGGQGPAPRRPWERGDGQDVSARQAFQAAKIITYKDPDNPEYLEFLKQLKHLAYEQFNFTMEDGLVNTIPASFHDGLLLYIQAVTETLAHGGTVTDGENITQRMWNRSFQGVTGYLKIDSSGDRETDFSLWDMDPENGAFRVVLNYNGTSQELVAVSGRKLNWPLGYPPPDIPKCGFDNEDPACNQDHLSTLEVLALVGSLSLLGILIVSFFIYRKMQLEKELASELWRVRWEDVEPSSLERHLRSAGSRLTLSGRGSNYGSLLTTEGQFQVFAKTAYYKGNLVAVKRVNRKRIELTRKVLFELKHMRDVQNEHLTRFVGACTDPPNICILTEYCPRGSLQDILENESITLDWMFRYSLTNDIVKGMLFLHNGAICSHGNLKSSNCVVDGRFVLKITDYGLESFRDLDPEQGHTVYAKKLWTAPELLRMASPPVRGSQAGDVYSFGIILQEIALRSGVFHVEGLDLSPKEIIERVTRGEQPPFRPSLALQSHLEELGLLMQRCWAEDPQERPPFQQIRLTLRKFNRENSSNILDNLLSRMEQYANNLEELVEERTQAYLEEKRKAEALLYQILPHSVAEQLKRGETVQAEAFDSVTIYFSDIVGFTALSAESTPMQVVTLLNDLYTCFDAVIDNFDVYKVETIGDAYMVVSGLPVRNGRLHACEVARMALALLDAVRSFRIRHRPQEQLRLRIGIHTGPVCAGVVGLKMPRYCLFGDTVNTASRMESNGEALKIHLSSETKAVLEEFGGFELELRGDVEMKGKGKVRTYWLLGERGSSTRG
Sequence of Glucocorticoid receptor (Homo sapiens) (P04150 whole entry, looked up, the tested form may be a part): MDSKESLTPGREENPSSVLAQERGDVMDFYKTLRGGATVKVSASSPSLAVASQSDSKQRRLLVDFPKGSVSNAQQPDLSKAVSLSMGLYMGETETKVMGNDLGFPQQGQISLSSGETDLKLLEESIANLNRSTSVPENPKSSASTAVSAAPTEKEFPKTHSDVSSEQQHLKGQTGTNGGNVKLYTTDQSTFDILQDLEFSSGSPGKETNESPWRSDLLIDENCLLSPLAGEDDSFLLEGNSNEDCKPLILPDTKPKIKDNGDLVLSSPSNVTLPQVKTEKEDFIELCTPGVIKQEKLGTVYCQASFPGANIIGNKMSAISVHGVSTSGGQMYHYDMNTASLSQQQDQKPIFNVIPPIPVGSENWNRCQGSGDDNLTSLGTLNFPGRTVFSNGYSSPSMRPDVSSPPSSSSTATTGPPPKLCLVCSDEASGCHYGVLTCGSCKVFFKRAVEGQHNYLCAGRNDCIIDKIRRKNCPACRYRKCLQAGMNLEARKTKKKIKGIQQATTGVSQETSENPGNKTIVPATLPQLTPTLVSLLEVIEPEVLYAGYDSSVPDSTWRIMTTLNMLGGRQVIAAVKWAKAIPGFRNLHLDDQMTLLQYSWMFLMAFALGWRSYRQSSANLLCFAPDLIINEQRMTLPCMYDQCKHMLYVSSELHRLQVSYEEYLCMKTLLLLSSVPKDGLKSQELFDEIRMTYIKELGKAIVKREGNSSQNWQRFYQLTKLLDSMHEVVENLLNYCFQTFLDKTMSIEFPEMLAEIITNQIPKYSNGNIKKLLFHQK
Sequence of DNA dC->dU-editing enzyme APOBEC-3G (Homo sapiens) (Q9HC16 whole entry, looked up): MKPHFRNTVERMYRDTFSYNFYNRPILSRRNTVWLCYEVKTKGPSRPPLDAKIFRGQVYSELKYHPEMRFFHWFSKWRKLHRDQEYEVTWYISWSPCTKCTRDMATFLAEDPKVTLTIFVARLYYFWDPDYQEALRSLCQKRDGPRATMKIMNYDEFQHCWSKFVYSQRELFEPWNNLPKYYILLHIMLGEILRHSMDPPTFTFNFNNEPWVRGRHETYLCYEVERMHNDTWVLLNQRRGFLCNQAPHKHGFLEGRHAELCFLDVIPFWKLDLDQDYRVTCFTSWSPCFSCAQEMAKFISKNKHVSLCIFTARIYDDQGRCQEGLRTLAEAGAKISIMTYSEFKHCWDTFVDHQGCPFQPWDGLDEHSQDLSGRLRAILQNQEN
Sequence of Cytochrome P450 3A4 (Homo sapiens) (P08684 whole entry, looked up): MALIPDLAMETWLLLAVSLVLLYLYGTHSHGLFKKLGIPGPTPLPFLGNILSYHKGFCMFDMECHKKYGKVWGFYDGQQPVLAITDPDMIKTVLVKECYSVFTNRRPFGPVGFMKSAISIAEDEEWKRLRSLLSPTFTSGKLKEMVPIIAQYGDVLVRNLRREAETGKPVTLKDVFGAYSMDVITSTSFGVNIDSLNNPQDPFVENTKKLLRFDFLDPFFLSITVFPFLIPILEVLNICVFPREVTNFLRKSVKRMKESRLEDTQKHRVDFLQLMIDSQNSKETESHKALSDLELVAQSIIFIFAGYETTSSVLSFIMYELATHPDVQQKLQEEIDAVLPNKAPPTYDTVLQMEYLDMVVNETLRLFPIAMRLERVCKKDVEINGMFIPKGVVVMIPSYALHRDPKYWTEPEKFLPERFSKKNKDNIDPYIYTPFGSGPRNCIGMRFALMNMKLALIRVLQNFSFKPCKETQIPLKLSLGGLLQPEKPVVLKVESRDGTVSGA
Sequence of Cytochrome P450 2D6 (Homo sapiens) (P10635 whole entry, looked up): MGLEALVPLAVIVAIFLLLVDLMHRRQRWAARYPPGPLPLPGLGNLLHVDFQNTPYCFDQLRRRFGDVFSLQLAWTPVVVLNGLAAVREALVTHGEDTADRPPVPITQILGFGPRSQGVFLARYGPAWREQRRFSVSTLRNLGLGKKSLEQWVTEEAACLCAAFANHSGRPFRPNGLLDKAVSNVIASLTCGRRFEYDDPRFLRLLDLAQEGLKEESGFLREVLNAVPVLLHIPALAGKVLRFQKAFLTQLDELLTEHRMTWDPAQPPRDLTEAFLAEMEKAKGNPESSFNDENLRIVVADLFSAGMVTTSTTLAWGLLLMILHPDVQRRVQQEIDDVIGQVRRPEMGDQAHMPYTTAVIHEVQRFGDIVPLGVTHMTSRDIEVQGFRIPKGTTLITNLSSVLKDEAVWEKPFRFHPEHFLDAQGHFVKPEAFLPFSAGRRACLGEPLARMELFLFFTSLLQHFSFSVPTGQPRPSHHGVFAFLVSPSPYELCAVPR
Sequence of N-terminal Xaa-Pro-Lys N-methyltransferase 1 (Homo sapiens) (Q9BV86 whole entry, looked up): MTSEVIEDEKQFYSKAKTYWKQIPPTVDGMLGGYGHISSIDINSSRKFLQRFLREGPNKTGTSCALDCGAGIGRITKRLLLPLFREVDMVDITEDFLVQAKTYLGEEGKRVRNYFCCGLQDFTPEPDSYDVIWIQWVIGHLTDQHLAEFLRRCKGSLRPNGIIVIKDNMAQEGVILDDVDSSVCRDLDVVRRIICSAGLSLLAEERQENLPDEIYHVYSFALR

As to `COc1ccc([C@]23Cc4cc(OC)c(OC)cc4[C@H](O2)c2c(cc(C)n(Cc4ccccc4)c2=O)O3)cc1`, the Potency entry in experiment [1] and in experiment [2] was “inactive” in each case.

As to `CC1(C)O[C@@H](C(O)(c2ccccc2)c2ccccc2)[C@H](C(O)(c2ccccc2)c2ccccc2)O1`, the Potency result in [1] and in experiment [2] was “inactive” in each case.

In the case of `COC(=O)C(C(=O)OC)C1OC23CN(S(=O)(=O)c4ccc(C)cc4)C=CC2(C)C3c2ccccc21` (stereo unspecified), the Potency result in experiment [1] and in experiment [2] was “inactive” each time.

Turning to `COc1ccc([C@]23Cc4cc(OC)c(OC)cc4[C@H](O2)C2=C(CC(C)(C)CC2=O)O3)cc1`, the Potency result in [1] and in experiment [2] was “inactive” throughout.

Take `N.N.N.N.N.N.N.N.N.N.N.N.N.N.O.O.[Cl-].[Cl-].[Cl-].[Cl-].[Cl-].[Cl-].[Ru+4].[Ru+5].[Ru+5]`: the Potency in [3] is 44.7 µM (active).

`Cc1cc2c(c(=O)n1Cc1ccccc1)[C@H]1O[C@](c3ccsc3)(Cc3cc(C#N)ccc31)O2`: the Potency entry in experiment [1] and in experiment [2] was “inactive” in each case.

As for `C=CCN1c2ccccc2[C@]23CCC(=O)N(Cc4cc(OC)c(OC)c(OC)c4)C2=NC(C(=O)OC)=C(C(=O)OC)[C@H]13`, the Potency result in experiment [1] and in experiment [2] was “inactive” throughout.

Turning to `C#CCN1C(=O)[C@]2(O[C@H](COc3ccccc3)CC3=C2CCC3)c2ccccc21`, the Potency result in experiment [1] and in experiment [2] was “inactive” throughout.

`Fc1ccccc1-c1nc(-c2ccccc2)oc1NCc1ccccc1`: the Potency result in experiment [1] and in [2] was “inactive” each time.

For `C#CCN1C(=O)[C@]2(OC[C@@H]3Cc4ccccc4[C@@H]3C=C2C)c2ccccc21`, the Potency entry in [1] and in [2] was “inactive” each time.

On to `COC(=O)N[C@@H](c1ccccc1)C(C(=O)OC)C(=O)OC`, for which the Potency entry in [1] and in [2] was “inactive” throughout.

`O=C1Nc2ccccc2[C@@]12O[C@H](COc1ccccc1)CC1=C2CCC1`: the Potency entry in experiment [1] and in [2] was “inactive” in each case.

`O=C1N(CC2CC2)c2cccc(Br)c2[C@@]12O[C@H](COc1ccccc1)CC1=CCCC12` (stereo partly specified): the Potency result in experiment [1] and in experiment [2] was “inactive” in each case.

For the molecule `Oc1c(CN2CCOCC2)cc2c(c1-c1c(O)c(CN3CCOCC3)cc3c1CCCC3)CCCC2`, the Potency entry in experiment [1] and in experiment [2] was “inactive” each time.

For `COCCN1C(=O)C2=C(C1=O)C1N(C)c3ccccc3[C@@]13C[C@@H](CO)N(C(=O)c1ccc(Br)cc1)C3=N2` (stereo partly specified), the Potency entry in experiment [1] and in experiment [2] was “inactive” each time.

`CCOC(=O)CN1C(=O)[C@]2(OC[C@@H]3Cc4ccccc4[C@H]3C=C2C)c2ccccc21`: the Potency entry in experiment [1] and in experiment [2] was “inactive” in each case.

Consider `CCOC(=O)CN1C(=O)[C@]2(O[C@H](COc3ccccc3)CC3=CCCC32)c2c(Br)cccc21` (stereo partly specified), for which the Potency result in experiment [1] and in experiment [2] was “inactive” each time.

As for `N#Cc1ccc2c(c1)C[C@]1(CCCCN3C(=O)c4ccccc4C3=O)OC3=C(C(=O)OC4(CCCCC4)C3)[C@H]2O1`, the Potency result in experiment [1] and in [2] was “inactive” each time.

As for `CC(C)(C)c1ccc(O[C@@H]2[C@H](O)CO[C@@H]2C=CC#Cc2ccccc2)cc1`, the Potency entry in [1] and in experiment [2] was “inactive” each time.

In the case of `COc1ccc(-c2ccnc(N[C@H]3CO[C@H]4[C@@H]3OC[C@@H]4NS(=O)(=O)c3ccc4ccccc4c3)n2)cc1`, the Potency result in experiment [4], in [5] and in experiment [6] was “inactive” in each case.

Consider `Cc1c2oc3c(C)ccc(C(=O)N[C@@H]4C(=O)N[C@@H](C(C)C)C(=O)N5CCC[C@@H]5C(=O)N(C)CC(=O)N(C)[C@@H](C(C)C)C(=O)O[C@H]4C)c3nc-2c(C(=O)N[C@@H]2C(=O)N[C@@H](C(C)C)C(=O)N3CCC[C@@H]3C(=O)N(C)CC(=O)N(C)[C@@H](C(C)C)C(=O)O[C@H]2C)c(N)c1=O` (I: [aThr]V[dP][Sar][NMeV] / II: [aThr]V[dP][Sar][NMeV]; ester I:1-I:C, II:1-II:C; linker I:N-II:N via Actinocin(9to1)), for which the values for the Potency in experiment [7], in [8] and in [12] were above 46 µM, above 46 µM and 27.1 µM (active), respectively. The Potency result in experiment [9], in experiment [10], in experiment [11], in [4], in experiment [13] and in experiment [14] was “inactive” each time. The Potency result in experiment [15] and in [16] was “inactive” each time.

Take `O=C1OC2(c3ccccc31)c1ccc3cc(O)ccc3c1Oc1c2ccc2cc(O)ccc12`: the Potency entry in experiment [4] is “inactive”.

With `Nc1ncnc2c1ncn2[C@@H]1O[C@H](CSCC[C@H](N)C(=O)O)[C@@H](O)[C@H]1O`, the Potency result in experiment [4], in experiment [12], in experiment [17], in experiment [18], in experiment [19] and in [13] was “inactive” throughout. Further, the Potency entry in experiment [14] and in experiment [20] was “inactive” throughout.

With `O=C(CSc1ncccc1C(=O)Oc1ccccc1Cl)Nc1ccc(C(F)(F)F)cc1Cl`, the Potency entry in experiment [4] is “inactive”.
